Results filed as inconclusive are left out. Calls of active or inactive are those of the source. Calls follow the shape of the full dose curve.
Molecular target: D(2) dopamine receptor (Homo sapiens) (UniProt P14416)
Assay: Dopamine D2 receptor (DRD2) small molecule agonists, cell-based qHTS assay (AID 1963594); also: nearly all actives have a fitted effect of over 35% in size
Details: HEK293-DRD2 cAMP HTRF, agonist mode, 30 min; series mostly up to 92.4 µM; activation: at the top concentration
From the text: National Center for Advancing Translational Sciences [NCATS]
Division of Preclinical Innovation [DPI]
U.S. Environmental Protection Agency [EPA]
National Institutes of Environmental Health Sciences [NIEHS]
National Toxicology Program [NTP]
U.S. Food and Drug Administration [FDA]
DRD2 is the D2 subtype of the dopamine receptor, which is coupled to Gi subtype of G protein-coupled receptor. This G protein-coupled receptor inhibits adenylyl cyclase activity. The DRD2-HEK293 cell line stably expressing D2 dopamine receptor can be used for screening agonists and antagonists of interactions between D2 and its ligands. The Hek293-DRD2 cAMP assay is based on HTRF technology. It measures changes of cAMP accumulation in response to Gi coupled GPCR activation or inhibition.
Tox21 Assay Protocol Summary:
DRD2-Hek293 cells were dispensed at 600 cells/3uL/well in 1536-well white plates using a Multidrop Dispenser. After the assay plates were incubated at a 37 C/5% CO2 incubator for 24 h, 1 uL of Ro20-1724 at final concentration of 0.1 mM was transferred to the assay plate by a Flying Reagent Dispenser. Following Ro20-1724 addition, 23 nL of compound dissolved in DMSO, positive controls or DMSO only was added to the assay plates via Wako pintool station. The assay plates were incubated at room temperature for 10 min. Next, 1 uL of NKH477 at 200nM was added into the plates. After the assay plates were incubated at room temperature for an additional 30 min, 2.5 ul/well of cAMP-d2 and 2.5 ul/well of anti-cAMP-cryptate were added respectively into the assay plates using a Flying Reagent Dispenser. The plates were incubated at room temperature for 1 h. The fluorescence intensity in the plates was measured at 340 nm excitation and 665 & 620 nm emission by an Envision plate reader.
% is scaled to controls: 0 for no effect and ±100 for the full control effect.

D(2) dopamine receptor (Homo sapiens), sequence (P14416 whole entry, looked up): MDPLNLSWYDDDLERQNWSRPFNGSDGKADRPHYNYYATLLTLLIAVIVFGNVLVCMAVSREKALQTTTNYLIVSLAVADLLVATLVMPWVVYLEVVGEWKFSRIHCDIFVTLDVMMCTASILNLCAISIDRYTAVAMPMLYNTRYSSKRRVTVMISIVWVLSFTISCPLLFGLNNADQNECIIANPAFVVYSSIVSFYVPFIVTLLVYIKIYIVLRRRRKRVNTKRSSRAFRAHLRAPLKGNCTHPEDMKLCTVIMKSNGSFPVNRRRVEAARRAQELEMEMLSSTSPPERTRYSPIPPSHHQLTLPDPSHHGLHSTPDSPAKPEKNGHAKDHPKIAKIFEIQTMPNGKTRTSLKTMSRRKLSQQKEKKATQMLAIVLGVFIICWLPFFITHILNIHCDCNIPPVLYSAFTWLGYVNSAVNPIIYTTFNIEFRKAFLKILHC

Row | SMILES | activation
1 | Nc1cccc([N+](=O)[O-])c1 | -3.5% (inactive)
2 | COC(=O)c1cc(Cl)cc(Cl)c1 | -0.708% (inactive)
3 | C=C/C=C/C=C/CCCCC | -0.0392% [at 19 µM] (inactive)
4 | CC(O)CC(C)O (stereo not given) | 0.715% (inactive)
5 | NC(N)=NN=C(/C=C/c1ccc([N+](=O)[O-])o1)/C=C/c1ccc([N+](=O)[O-])o1 | 3.37% [at 42.5 µM] (inactive)
6 | CCO[Si](CC(C)C)(OCC)OCC | 4.25% (inactive)
7 | O=[N+]([O-])c1nccn1CO[C@@H](CO)[C@H](O)CO | 1.36% [at 42.5 µM] (inactive)
8 | C#C[C@]1(OC(C)=O)CC[C@H]2[C@@H]3CCC4=C/C(=N/O)CC[C@@H]4[C@H]3CC[C@@]21CC | 18.1% [at 42.5 µM] (inactive)
9 | CC1=CCC(C(C)C)C=C1 (stereo not given) | -0.445% (inactive)
10 | CCCCc1cc2ccccc2c(OCCN(C)C)n1 | -0.652% [at 42.5 µM] (inactive)
11 | O=C(O)/C=C/c1ccc(O)c(O)c1 | -0.769% (inactive)
12 | CCCNC(C)C(=O)Nc1c(C)csc1C(=O)OC (stereo not given) | -1.49% [at 42.5 µM] (inactive)
13 | CC(=O)Nc1ccc(S(=O)(=O)Cl)cc1 | -2.59% (inactive)
14 | OCc1cc(C(O)CNCCCCCCOCCCCc2ccccc2)ccc1O (stereo not given) | -12.1% [at 42.5 µM] (inactive)
15 | CC(O)C#CC(C)O (stereo not given) | -7.85% (inactive)
16 | CCCC(=O)OCCC(C)CCC=C(C)C (stereo not given) | 13% (inactive)
17 | COC(C)(C)OC | -3.03% (inactive)
18 | O=C(O)c1cc(C(=O)O)cc(C(=O)O)c1 | -0.207% (inactive)
19 | CN(C)CCOC(c1ccccc1)c1ccccc1 (tested in a mixture with another compound) | 4.31% (inactive)
20 | CC(C)(C)C1CCCCC1=O (stereo not given) | -2.68% (inactive)

Row | SMILES | activation
21 | COc1ccc(C(=O)/C(Br)=C\C(=O)O)cc1 | -9.97% (inactive)
22 | C/C=C/C=C/CO | 0.162% (inactive)
23 | O=C(CCCCCCC(=O)Nc1ccccc1)NO | -18.6% [at 42.5 µM] (inactive)
24 | CCCCCCCCCCCC(=O)OCC | 12% (inactive)
25 | O=C(O)[C@@H]1CSCN1 | 13.4% [at 42.5 µM] (inactive)
26 | CCOc1ccc(NC(=O)CC(C)=O)cc1 | -0.427% (inactive)
27 | CC1=C(/C=C/C(C)=C/C=C/C(C)=C/C=O)C(C)(C)CCC1 | 0.13% (inactive)
28 | CC1CCCNC1 (stereo not given) | -2.58% (inactive)
29 | CCOC(=O)OC(C)OC(=O)[C@@H]1N2C(=O)[C@@H](NC(=O)[C@H](N)c3ccccc3)[C@H]2SC1(C)C (stereo not given in full) | 4.15% [at 42.5 µM] (inactive)
30 | CN(C)CCOc1ccc(/C(=C(/CCCl)c2ccccc2)c2ccccc2)cc1 | -10.9% (inactive)
31 | O=C1Nc2ccc([N+](=O)[O-])cc2C1=O | -0.633% (inactive)
32 | NC(=O)N1C(=O)C(C(=O)c2cc(Cl)cs2)c2cc(F)c(Cl)cc21 (stereo not given) | 0.778% (inactive)
33 | CCCCCCCCCCCCSC#N | 0.156% (inactive)
34 | CC(CC(=O)Cl)CC(C)(C)C (stereo not given) | -0.143% (inactive)
35 | O=CN(CCO)CCO | -0.113% (inactive)
36 | COc1cc(Nc2c(C#N)cnc3cc(OCCCN4CCN(C)CC4)c(OC)cc23)c(Cl)cc1Cl | -24.2% [at 42.5 µM] (inactive)
37 | O=C(O)COc1ccc2ccccc2c1 | -0.804% (inactive)
38 | Cn1c(=O)c2c(ncn2CCO)n(C)c1=O | 5.02% [at 42.5 µM] (inactive)
39 | O=[N+]([O-])c1cc(C2CCCCC2)c(O)c([N+](=O)[O-])c1 | -0.479% (inactive)
40 | CC(C)(C)C(=O)c1ccccc1 | -1.01% (inactive)

From PubChem BioAssay (Tox21)
